# From PubChem BioAssay
# Values joined by “and” are separate entries in the source; they are usually repeats but may differ in a detail not shown here. Equal entries are not always repeated. Results filed as inconclusive are left out. Active and inactive are the calls of the source.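 The calls were made as follows, unless noted: active = compounds whose cell count with miR-34 switched on is under 0.7 times the count with it off; inactive = the rest.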
# Tests used:
# [1] = growth inhibition of DIPG cells – cell-based, MIPE5.0 library, qHTS (AID 1347068; cut-off not given, nearly all actives have IC50 up to about 30 µM;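 as to IC50: cells exposed to compound for 48 hours before viability readout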); conditions: SU-DIPG-XXV viability
# [2] = viability loss with induced miR-34 in A549 – imaging, A549 dox-inducible miR-34, nuclei and caspase counts, primary screen (AID 1347080); conditions: A549 miR-34 inducible, Hoechst nuclei count, 48 h
# [3] = P. berghei load reduction in hepatocytes – cell-based, HepG2, luciferase luminescence, HepG2 viability, primary screen (AID 624349; in the data active = parasite load remaining mostly below about 12%, no sharp cut-off; inactive = mostly above about 10%;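 also: 100% = mean of DMSO negative control wells on the same plate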); conditions: P. berghei liver stage in HepG2, luciferase luminescence, concentration not given here; parasite load remaining: stronger effect = lower value; viability: measured here: HepG2 viability without parasites
# [4] = system: Hepatitis C virus NS3 helicase; test: blockers of NS3h binding to ssDNA – biochemical, fluorescence polarization, LOPAC1280 library, primary screen (AID 687035; in the data active = inhibition above about 37%); conditions: Purified HCV NS3 helicase, Cy5-dT15 ssDNA binding fluorescence polarization; stronger effect = higher value; concentration not given here
# [5] = compounds altering Cy5-DNA-NS3h complex signal – biochemical, LOPAC1280, artefact control for HCV NS3 helicase inhibitor project (AID 687037; call rule not given here); conditions: Cy5-DNA-NS3h complex fluorescence interference counterscreen
# [6] = blockers of cellular phospholipid synthesis – cell-based, LOPAC library, screen 4, primary screen (AID 1347384; call rule not given here); conditions: animal cells, phospholipid biosynthesis inhibition screen; at 10 µM
# [7] = galactose survival enhancers in mitochondrial complex I cybrids – cell-based, galactose medium, ATP luminescence, primary screen (AID 1645843;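 active = z-score of at least 1.8 in each of two replicates, scored against plate mean and spread of sample wells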;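 also: positive z means more ATP and so rescue of galactose-driven cybrid death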); conditions: complex I mutant cybrid cells, 72 h, stronger effect = higher value
# [8] = stronger effect = lower value, cell number ratio, induced over uninduced
# [9] = measured here: relative caspase fold change +Dox/-Dox
# [10] = measured here: total cells with miR-34 induction, stronger effect = lower value
# [11] = measured here: total cells without miR-34 induction
smiles,measurement,setting,value
Cn1c(NC[C@@H](N)Cc2ccccc2)nc(-c2ccncc2)c(-c2ccc3ccccc3c2)c1=O,outcome,[1],inactive
COc1ccc(-c2c(C)nn3c(NCCN4CCOCC4)cc(C)nc23)cc1OC,outcome,[1],inactive
C[C@]12CCC3[C@@H](CC[C@H]4NC(=O)C=C[C@]34C)[C@@H]1CC[C@@H]2C(=O)Nc1cc(C(F)(F)F)ccc1C(F)(F)F (stereo not given in full),outcome,[1],inactive
CCCCC[C@H](O)/C=C/[C@H]1CCC(=O)[C@@H]1C/C=C\CCCC(=O)O,fold change,[2]; [8],0.932 (inactive)
same,fold change,[2]; [9],1.35
same,cell count,[2]; [10],6060
same,cell count,[2]; [11],6510
COc1cc2c(NC3CCN(C4CCCCC4)CC3)nc(N3CCCN(C(C)C)CC3)nc2cc1OCCCN1CCCCC1,IC50,[1],5.9 µM (active)
CC(=O)OCC(=O)[C@@]12N=C(C)O[C@@H]1CC1C3CCC4=CC(=O)C=C[C@]4(C)C3[C@@H](O)C[C@@]12C (stereo not given in full),fold change,[2]; [8],0.915 (inactive)
same,fold change,[2]; [9],0.993
same,cell count,[2]; [10],6330
same,cell count,[2]; [11],6910
CCOC(=O)C1=CCCCC1S(=O)(=O)Nc1ccc(F)cc1Cl (stereo not given),outcome,[1],inactive
CC(C)(C)S(=O)(=O)c1ccc2nccc(Nc3n[nH]c4ccc(F)cc34)c2c1,outcome,[1],inactive
O=C(O)c1ccccc1-c1ccc(/C=c2\sc3nc4cc(Br)cnc4n3c2=O)o1,outcome,[1],inactive
CCCCCCCC/C=C\CCCCCC(=O)O,fold change,[2]; [8],0.938 (inactive)
same,fold change,[2]; [9],0.407
same,cell count,[2]; [10],5490
same,cell count,[2]; [11],5860
C/C=C(/C)C(=O)O[C@H]1C(C)=CC23C(=O)C(C=C(CO)[C@@H](O)[C@]12O)[C@H]1[C@@H](C[C@H]3C)C1(C)C (stereo not given in full),outcome,[1],inactive
CCCCCCCCCCCCCCCCSC[C@H](COP(=O)([O-])OCC[N+](C)(C)C)NC(=O)CCCCCCCCCCCCCCC,fold change,[2]; [8],1.04 (inactive)
same,fold change,[2]; [9],0.778
same,cell count,[2]; [10],6260
same,cell count,[2]; [11],6010
O=C(Nc1cccc(C(F)(F)F)c1)c1cccc2cc(Oc3cc(CO)ncn3)ccc12,outcome,[1],inactive
C=CC(=O)N[C@H]1CCOC[C@H]1Nc1ncc2cc(-c3c(Cl)c(OC)cc(OC)c3Cl)ccc2n1,outcome,[1],inactive
CC(C)=CCC/C(C)=C/CC/C(C)=C/CC[C@]1(C)CCc2c(C)c(O)c(C)c(C)c2O1,fold change,[2]; [8],0.928 (inactive)
same,fold change,[2]; [9],0.656
same,cell count,[2]; [10],5490
same,cell count,[2]; [11],5920
O=C(O)CC1CCC(c2ccc(-c3ccc(Nc4ccc(C(F)(F)F)nc4)cn3)cc2)CC1 (stereo not given),outcome,[1],inactive
CCCCC/C=C\CCCCCCCCCCCCC(=O)O,fold change,[2]; [8],0.9 (inactive)
same,fold change,[2]; [9],1.51
same,cell count,[2]; [10],4990
same,cell count,[2]; [11],5540
O=C1NC(=O)/C(=C/c2ccc3nccnc3c2)S1,parasite load remaining,[3],25.6% (inactive)
same,viability,[3],76.4%
same,inhibition,[4],0% (inactive)
same,fluorescence ratio (interference),[5],1 (inactive)
same,outcome,[1],inactive
same,fold change,[2]; [8],0.99 (inactive) and 0.764 (inactive)
same,fold change,[2]; [9],0.943 and 0.46
same,cell count,[2]; [10],3810 and 4630
same,cell count,[2]; [11],3850 and 6050
same,outcome,[6],inactive
same,z-score,[7],0.905 (inactive)
O=C(O)CCC/C=C\C[C@@H]1[C@@H](CCC(=O)CCc2ccccc2)[C@H](O)C[C@@H]1O,fold change,[2]; [8],0.934 (inactive)
same,fold change,[2]; [9],1.4
same,cell count,[2]; [10],5970
same,cell count,[2]; [11],6390
CCCCC[C@H](O)/C=C/[C@@H]1[C@@H](C/C=C\CCCC(=O)OC(C)C)[C@@H](O)C[C@H]1O,fold change,[2]; [8],0.994 (inactive)
same,fold change,[2]; [9],1.14
same,cell count,[2]; [10],5380
same,cell count,[2]; [11],5420
CCCCCCCC(=O)CC[C@@H]1[C@@H](C/C=C\CCCC(=O)OC(C)C)[C@@H](O)C[C@H]1O,fold change,[2]; [8],0.954 (inactive)
same,fold change,[2]; [9],1.15
same,cell count,[2]; [10],5890
same,cell count,[2]; [11],6180
COC(=O)CCCCCC[C@@H]1[C@@H](CCC(O)C#Cc2ccccc2F)[C@H](O)C[C@@H]1O (stereo not given in full),fold change,[2]; [8],1.01 (inactive)
same,fold change,[2]; [9],0.855
same,cell count,[2]; [10],5830
same,cell count,[2]; [11],5780
COc1ccc2c(c1)c(CC(=O)Nc1ccc(NC(C)=O)cc1)c(C)n2C(=O)c1ccc(Cl)cc1,fold change,[2]; [8],1.05 (inactive)
same,fold change,[2]; [9],1.43
same,cell count,[2]; [10],5880
same,cell count,[2]; [11],5610
O=C1OC(O)C(c2cc3ccccc3s2)=C1Br (stereo not given),fold change,[2]; [8],0.915 (inactive)
same,fold change,[2]; [9],0.534
same,cell count,[2]; [10],5180
same,cell count,[2]; [11],5660
CC(C)CCCCCCC/C=C\C(=O)O,fold change,[2]; [8],0.991 (inactive)
same,fold change,[2]; [9],0.344
same,cell count,[2]; [10],5830
same,cell count,[2]; [11],5880
C#C[C@]1(O)CC[C@H]2[C@@H]3CCC4=CC(=O)CCC4[C@H]3CC[C@@]21CC (stereo not given in full),fold change,[2]; [8],0.961 (inactive)
same,fold change,[2]; [9],0.754
same,cell count,[2]; [10],6080
same,cell count,[2]; [11],6330
O=C(O)CCCCCCCCCCCNC(=O)NC1CCCCC1,fold change,[2]; [8],0.963 (inactive)
same,fold change,[2]; [9],0.896
same,cell count,[2]; [10],5580
same,cell count,[2]; [11],5790
CCCCC/C=C\C/C=C\CC/C=C\CCCC(=O)OC,fold change,[2]; [8],0.951 (inactive)
same,fold change,[2]; [9],0.414
same,cell count,[2]; [10],6030
same,cell count,[2]; [11],6340
O=C(O)CCC/C=C\C[C@@H]1[C@@H](/C=C/[C@@H](O)C2CCCCC2)[C@H](O)C[C@@H]1O,fold change,[2]; [8],0.938 (inactive)
same,fold change,[2]; [9],1.34
same,cell count,[2]; [10],5910
same,cell count,[2]; [11],6300
C[C@H](N)C(=O)CCCCCC(=O)O,fold change,[2]; [8],1.03 (inactive)
same,fold change,[2]; [9],0.642
same,cell count,[2]; [10],6090
same,cell count,[2]; [11],5890
CCCCCCCCCCCCCCCCCC(=O)NCCO,fold change,[2]; [8],0.986 (inactive)
same,fold change,[2]; [9],1.01
same,cell count,[2]; [10],6030
same,cell count,[2]; [11],6120
CCCCC/C=C/C=C1/C=CC(=O)[C@@H]1CCCCCCC(=O)O,fold change,[2]; [8],1.71 (inactive)
same,fold change,[2]; [9],0.938
same,cell count,[2]; [10],5570
same,cell count,[2]; [11],3250
O=S(=O)(NO)c1ccccc1,fold change,[2]; [8],1.01 (inactive)
same,fold change,[2]; [9],0.412
same,cell count,[2]; [10],5110
same,cell count,[2]; [11],5060
CCCCC[C@](C)(O)/C=C/[C@@H]1[C@@H](C/C=C\CCCC(=O)O)[C@@H](O)C[C@H]1O,fold change,[2]; [8],0.971 (inactive)
same,fold change,[2]; [9],1.48
same,cell count,[2]; [10],5410
same,cell count,[2]; [11],5570
